Reference: PubChem BioAssay (EPA / NIEHS)
Several values for one entry are separate records, joined by “and”; a condition that tells them apart may be missing. Equal values may be shown once. The source holds several records for some structures; these can differ, active in one and inactive in another. Activity calls are given as the source filed them. Rule for the calls: active = hit-call score of the fitted dose curve at least 0.9, where 1 is the maximum; inactive = score below 0.9.

Legend:
Conditions in all cases: primary human B cells with PBMC
[1] = BSK_BT_PBMCCytotoxicity: PBMC Cytotoxicity Assessment in the BioMAP Diversity Plus: BT Assay (AID 2284225);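 note: PBMC viability measured by Alamar Blue dye reduction fluorescence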
Outline: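 Viability by Alamar Blue reduction (6 h, ex/em 546/580 nm) after 90 h culture of SEB/TSST-1-activated PBMC (20 ng/mL each) given compound 1 h before activation. DMSO served as baseline for curve fitting.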

[2] = read-out: Secreted IgG (sIgG), gene 3500; test: BSK_BT_sIgG: BioMAP Diversity Plus: BT Assay for Secreted IgG (sIgG) Biomarker Activity (AID 2284226)
Outline: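 Cells (B cells with peripheral blood mononuclear cells) are dosed, cultured 24 h, then supernatant IgG is measured by ELISA. DMSO serves as negative control; curves are fitted for signal increase.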

[3] = BSK_BT_Bcell_Proliferation: Viability Assessment in the BioMAP Diversity Plus: BT Assay for B cell Proliferation (AID 2284227)
Outline: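 Human B cells co-cultured with PBMC were dosed with test chemicals and relative cell number was quantified by SRB staining at 72 h. Cells were fixed in 10% TCA, stained with 0.1% SRB and read at 560 nm. Activity was fitted in the positive direction against DMSO.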

[4] = read-out: Interleukin 6 (IL6), IL6 (gene 3569); test: BSK_BT_xIL6: BioMAP Diversity Plus: BT Assay for Interleukin 6 (IL6) Biomarker Activity (AID 2284228)
Outline: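 Secreted IL-6 in the primary human B cell plus PBMC system, measured by Luminex at 24 h post-chemical, DMSO as baseline. Alamar Blue viability: 75,000 cells/well, chemical 1 h before SEB/TSST-1 (20 ng/mL each), 90 h, then 6 h dye.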

[5] = read-out: Interleukin 17A (IL17A), IL17A (gene 3605); test: BSK_BT_xIL17A: BioMAP Diversity Plus: BT Assay for Interleukin 17A (IL17A) Biomarker Activity (AID 2284229)
Outline: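 Luminex xMAP quantification of secreted IL-17A after 24 h chemical exposure of a primary human B cell/PBMC co-culture. Signal increases fitted relative to DMSO negative control.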

[6] = read-out: Tumor necrosis factor (Homo sapiens) (UniProt P01375); test: BSK_BT_xTNFa: BioMAP Diversity Plus: BT Assay for Tumor necrosis factor alpha (TNF-alpha) Biomarker Activity (AID 2284230)
Outline: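 B cells with PBMC in co-culture, dosed and sampled at 24 h; secreted TNF-alpha measured by Luminex xMAP bead assay. Activity fitted in the gain direction against DMSO as negative control and baseline.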

Measured: AC50

Tumor necrosis factor (Homo sapiens), sequence (P01375 whole entry, looked up): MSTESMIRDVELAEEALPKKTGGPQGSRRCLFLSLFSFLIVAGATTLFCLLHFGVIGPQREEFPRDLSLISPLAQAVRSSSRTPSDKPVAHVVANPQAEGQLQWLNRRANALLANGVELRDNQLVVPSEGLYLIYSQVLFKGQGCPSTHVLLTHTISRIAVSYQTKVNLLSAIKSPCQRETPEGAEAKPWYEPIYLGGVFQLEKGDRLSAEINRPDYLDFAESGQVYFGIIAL

CCO[Si](CCC(F)(F)C(F)(F)C(F)(F)C(F)(F)C(F)(F)C(F)(F)F)(OCC)OCC
inactive: all assays above

O=P(O)(O)OCCC(F)(F)C(F)(F)C(F)(F)C(F)(F)C(F)(F)C(F)(F)F
inactive: [1] | [2] | [3] | [5] | [6]
active: [4] 21.9 µM and 19.9 µM | [5] 20.2 µM

OCC(F)(F)C(F)(F)C(F)(F)F
not listed: [6]
inactive: all other assays above

C=CC(=O)OCC(F)(F)C(F)(F)C(F)(F)C(F)(F)COC(=O)C=C
active: [1] 11.3 µM and 11.2 µM | [2] 10.5 µM and 7.38 µM | [3] 13.7 µM and 12 µM | [4] 12.3 µM and 10.4 µM | [5] 7.14 µM and 8.58 µM | [6] 9.76 µM and 9.35 µM

O=C(O)C(F)(F)C(F)(F)C(F)(F)C(F)(F)C(F)(F)C(F)(F)C(F)(F)C(F)(F)C(F)(F)C(F)(F)C(F)(F)C(F)(F)C(F)(F)F
inactive: all assays above

O=S(=O)(O)C(F)(F)C(F)(F)C(F)(F)C(F)(F)C(F)(F)C(F)(F)C(F)(F)F
inactive: all assays above

OCCCC(F)(F)C(F)(F)C(F)(F)F
inactive: all assays above

OCC(F)(F)C(F)(F)C(F)(F)C(F)F
inactive: all assays above

FC(F)(F)C(F)(F)C(F)(F)C(F)(F)CCI
inactive: all assays above

CCc1ccc(C(c2ccc(CC)cc2)C(Cl)Cl)cc1
active: [1] 31.1 µM | [2] 14.7 µM | [3] 31.7 µM | [4] 27.8 µM | [5] 28.8 µM | [6] 28.5 µM

O=C(O)C(F)(F)C(F)(F)C(F)F
inactive: all assays above

NC(=O)C(F)(F)C(F)(F)C(F)(F)C(F)(F)F
not listed: [6]
inactive: all other assays above

CCCCOCCOCCOC(=O)CCCCC(=O)OCCOCCOCCCC
not listed: [6]
inactive: all other assays above

O=C(O)C(F)(F)C(F)(F)C(F)(F)C(F)(F)C(F)(F)C(F)(F)C(F)(F)C(F)(F)C(F)(F)C(F)(F)C(F)(F)C(F)(F)F
inactive: all assays above

CO[Si](OC)(c1ccccc1)c1ccccc1
not listed: [6]
inactive: all other assays above

C=C(C)C(=O)OCCC(F)(F)C(F)(F)C(F)(F)C(F)(F)C(F)(C(F)(F)F)C(F)(F)F
inactive: all assays above

O=C(O)C(F)(F)C(F)(F)F
not listed: [6]
inactive: all other assays above

FC(F)(F)C(F)(F)C(F)(F)C(F)(F)C(F)(F)C(F)(F)C(F)(F)Br
inactive: all assays above

O=C(O)C(F)(F)C(F)(F)C(F)(F)C(F)(F)C(F)(F)C(F)(F)C(F)(F)C(F)(F)Cl
active: [1] 20.5 µM and 22.2 µM | [3] 8.64 µM and 37.3 µM
inactive: all other assays above

CS(C)(=O)=O
inactive: all assays above

CCCCCCCOC(=O)c1ccccc1C(=O)OCCCCCCC
active: [2] 13.3 µM
inactive: all other assays above

O=S(=O)(OCCOC(F)(F)F)C(F)(F)F
inactive: all assays above

Nc1ccc([N+](=O)[O-])cc1O
inactive: all assays above

OCC(F)(F)C(F)(F)C(F)(F)C(F)(F)C(F)(F)C(F)F
not listed: [6]
inactive: all other assays above

C=CC(F)(F)C(F)(F)C(F)(F)C(F)(F)C(F)(F)C(F)(F)C(F)(F)C(F)(F)F
not listed: [6]
inactive: all other assays above

FC(F)(F)C(F)(F)C(F)(F)C(F)(F)C(F)(F)C(F)(F)C(F)(F)I
inactive: all assays above

O=C(O)C=C(C(F)(F)F)C(F)(F)F
active: [2] 46 µM and 43.1 µM | [3] 30 µM
inactive: [1] | [4] | [5]

C=CC(F)(F)C(F)(F)C(F)(F)C(F)(F)C(F)(F)C(F)(F)C(F)(F)C(F)(F)C=C
inactive: all assays above

FC(F)(Br)C(F)(F)C(F)(F)C(F)(F)C(F)(F)C(F)(F)Br
inactive: all assays above

CCCCCCCCC(F)(F)C(F)(F)C(F)(F)C(F)(F)C(F)(F)C(F)(F)F
inactive: all assays above

FC1CC(F)(F)C(F)(F)C1(F)F (stereo not drawn)
inactive: all assays above

FC(F)(F)C(F)(F)C(F)(F)C(F)(F)C(F)(F)C(F)(F)CC1CO1 (stereo not drawn)
inactive: all assays above

FC(F)(F)C(F)(F)C(F)(F)N(C(F)(F)C(F)(F)C(F)(F)F)C(F)(F)C(F)(F)C(F)(F)F
inactive: all assays above

C#C[C@]1(O)CC[C@H]2[C@@H]3CCc4cc(OC)ccc4[C@H]3CC[C@@]21C
active: [2] 7.71 µM | [3] 29.6 µM | [6] 20 µM
inactive: [1] | [4] | [5]

O=C(O)C(F)(OC(F)(F)C(F)(OC(F)(F)C(F)(F)C(F)(F)F)C(F)(F)F)C(F)(F)F (stereo not drawn)
inactive: all assays above
